Results published in PubChem BioAssay (EPA / NIEHS).
Active and inactive are the calls of the source. The calls were made as follows: active = hit-call score of the fitted dose curve at least 0.9, where 1 is the maximum; inactive = score below 0.9.

Legend:
Details in all cases: mRNA level, 48 h; actives raise or lower the signal
[1] = read-out: Cyclin D1 (CCND1), CCND1 (gene 595); assay: LTEA_HepaRG_CCND1: Life Technologies and Expression Analysis (LTEA) Assay for Cyclin D1 (CCND1) using HepaRG (AID 2283451);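 as to AC50: differentiated human HepaRG liver cells in serum-free induction medium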
Outline: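 Expression of CCND1 was quantified by qRT-PCR on Fluidigm arrays using ACTB, GAPDH and POLR2A as reference genes. HepaRG cultures, plated 48 h beforehand, were dosed for 48 h at up to 100 uM (half-log, 8 points) in 0.5% DMSO.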

[2] = read-out: catalase (CAT), CAT (gene 847); assay: LTEA_HepaRG_CAT: Life Technologies and Expression Analysis (LTEA) Assay for catalase (CAT) using HepaRG (AID 2283452)
Outline: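 Expression of CAT was quantified by TaqMan qRT-PCR with ACTB/GAPDH/POLR2A normalization after 48 h chemical exposure of HepaRG. Eight-point half-log series, top 100 uM, in 0.5% DMSO; gain or loss fitted against vehicle.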

[3] = read-out: flavin-containing dimethylaniline monooxygenases 3 (FMO3), FMO3 (gene 2328); assay: LTEA_HepaRG_FMO3: Life Technologies and Expression Analysis (LTEA) Assay for flavin-containing dimethylaniline monooxygenases 3 (FMO3) using HepaRG (AID 2283453);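 as to AC50: differentiated human HepaRG liver cells in serum-free induction medium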
Outline: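 Differentiated HepaRG cells in serum-free induction medium, exposed 48 h in duplicate to 8 half-log concentrations up to 100 uM in 0.5% DMSO. FMO3 mRNA by qRT-PCR, normalized to ACTB, GAPDH, POLR2A; bidirectional fit vs DMSO.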

[4] = read-out: Cytochrome P450 (CYP1A1), CYP1A1 (gene 1543); assay: LTEA_HepaRG_CYP1A1: Life Technologies and Expression Analysis (LTEA) Assay for Cytochrome P450 (CYP1A1) using HepaRG (AID 2283454)
Outline: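 CYP1A1 transcript levels measured by Fluidigm qRT-PCR against three housekeeping genes, 48 h after chemical dosing of human HepaRG cells (highest concentration 100 uM, half-log steps, 0.5% DMSO vehicle). Gain or loss of signal fitted relative to DMSO.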

[5] = read-out: CFLAR gene, CFLAR (gene 8837); assay: LTEA_HepaRG_CFLAR: Life Technologies and Expression Analysis (LTEA) Assay for CFLAR gene using HepaRG (AID 2283455)
Outline: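 HepaRG, 48 h exposure, 8-pt conc-response (100 uM top, half-log), 0.5% DMSO vehicle, duplicates. CFLAR expression by qRT-PCR; ACTB/GAPDH/POLR2A normalization; gain or loss fit vs DMSO baseline.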

[6] = read-out: Forkhead box O1 (FOXO1), FOXO1 (gene 2308); assay: LTEA_HepaRG_FOXO1: Life Technologies and Expression Analysis (LTEA) Assay for Forkhead box O1 (FOXO1) using HepaRG (AID 2283456)
Outline: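 Readout is FOXO1 transcript level by multiplexed qRT-PCR against three housekeeping genes, curve-fitted in both directions relative to 0.5% DMSO vehicle. Human HepaRG cultures received chemicals for 48 h, up to 100 uM in half-log steps.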

[7] = read-out: Forkhead box O3 (FOXO3), FOXO3 (gene 2309); assay: LTEA_HepaRG_FOXO3: Life Technologies and Expression Analysis (LTEA) Assay for Forkhead box O3 (FOXO3) using HepaRG (AID 2283459)
Outline: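 HepaRG, 48 h post-dose; 8 conc., half-log from 100 uM, 0.5% DMSO, duplicates; serum-free induction medium. Readout: FOXO3 mRNA, TaqMan qRT-PCR, housekeeping-normalized. Bidirectional curve fit vs DMSO baseline.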

[8] = read-out: ABC Transporter (ABCB1), ABCB1 (gene 5243); assay: LTEA_HepaRG_ABCB1: Life Technologies and Expression Analysis (LTEA) Assay for ABC Transporter (ABCB1) using HepaRG (AID 2283460)
Outline: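 Expression of ABCB1 was quantified by qRT-PCR against three housekeeping genes after human HepaRG cultures received test chemicals for 48 hours. Concentrations spanned eight half-log steps topping at 100 uM in 0.5% DMSO; gain or loss of signal was fitted relative to vehicle.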

[9] = read-out: growth arrest and DNA damage 45 (GADD45B), GADD45B (gene 4616); assay: LTEA_HepaRG_GADD45B: Life Technologies and Expression Analysis (LTEA) Assay for growth arrest and DNA damage 45 (GADD45B) using HepaRG (AID 2283461)
Outline: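 Transcript level quantified by Fluidigm TaqMan qRT-PCR with three housekeeping genes for normalization, analyzed for up- or down-regulation against 0.5% DMSO. HepaRG cultures dosed 48 h at eight half-log concentrations up to 100 uM, duplicates.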

[10] = read-out: ABC Transporter (ABCC3), ABCC3 (gene 8714); assay: LTEA_HepaRG_ABCC3: Life Technologies and Expression Analysis (LTEA) Assay for ABC Transporter (ABCC3) using HepaRG (AID 2283462)
Outline: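 Transcript level by TaqMan qRT-PCR, normalised to three housekeeping genes, fitted in both directions relative to vehicle. Chemicals tested in duplicate at eight half-log concentrations up to 100 uM for 48 h on HepaRG cells (0.5% DMSO).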

[11] = read-out: ABC Transporter (ABCB11), ABCB11 (gene 8647); assay: LTEA_HepaRG_ABCB11: Life Technologies and Expression Analysis (LTEA) Assay for ABC Transporter (ABCB11) using HepaRG (AID 2283463)
Outline: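 ABCB11 transcript levels are read by Fluidigm TaqMan qRT-PCR after 48 h chemical treatment of human HepaRG cells. Concentrations span 100 uM downward in half-log steps with 0.5% DMSO; gain or loss is fitted against DMSO controls.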

[12] = read-out: ABC Transporter (ABCC2), ABCC2 (gene 1244); assay: LTEA_HepaRG_ABCC2: Life Technologies and Expression Analysis (LTEA) Assay for ABC Transporter (ABCC2) using HepaRG (AID 2283464)
Outline: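 Endpoint is ABCC2 transcript level from qRT-PCR, normalized to three housekeeping genes and fitted bidirectionally relative to DMSO. Human HepaRG cells received test chemical for 48 h at up to 100 uM (8 points, half-log steps, 0.5% DMSO), duplicate wells.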

[13] = read-out: Broad substrate specificity ATP-binding cassette transporter ABCG2 (Homo sapiens) (UniProt Q9UNQ0); assay: LTEA_HepaRG_ABCG2: Life Technologies and Expression Analysis (LTEA) Assay for ABC Transporter (ABCG2) using HepaRG (AID 2283465)
Outline: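 Read-out is ABCG2 mRNA induction or loss quantified by qRT-PCR after 48 h chemical treatment of human HepaRG cells, normalized to three housekeeping genes. Concentrations reached 100 uM top in half-log steps; fitting was bidirectional against 0.5% DMSO.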

[14] = read-out: ATP-citrate lyase (ACLY), ACLY (gene 47); assay: LTEA_HepaRG_ACLY: Life Technologies and Expression Analysis (LTEA) Assay for ATP-citrate lyase (ACLY) using HepaRG (AID 2283466)
Outline: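 HepaRG, 48 h exposure, 8-pt half-log dilutions (top 100 uM), 0.5% DMSO. Readout: ACLY mRNA, TaqMan qRT-PCR, housekeeping-normalized (ACTB/GAPDH/POLR2A). Bidirectional curve fit vs DMSO.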

[15] = read-out: Peroxisomal acyl-coenzyme A oxidase 1 (ACOX1) gene, ACOX1 (gene 51); assay: LTEA_HepaRG_ACOX1: Life Technologies and Expression Analysis (LTEA) Assay for Peroxisomal acyl-coenzyme A oxidase 1 (ACOX1) gene using HepaRG (AID 2283467)
Outline: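 Measured by qRT-PCR against three housekeeping genes: ACOX1 transcript change in human HepaRG cells after 48 h dosing. Concentrations ran up to 100 uM in half-log steps. Curves were fitted bidirectionally relative to 0.5% DMSO.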

[16] = read-out: Alkaline Phosphatase, Placental (ALPP) gene, ALPP (gene 250); assay: LTEA_HepaRG_ALPP: Life Technologies and Expression Analysis (LTEA) Assay for Alkaline Phosphatase, Placental (ALPP) gene using HepaRG (AID 2283468)
Outline: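 ALPP transcript level, measured by qRT-PCR and normalized to three housekeeping genes (ACTB, GAPDH, POLR2A), after 48 h dosing of differentiated HepaRG in serum-free induction medium. Top concentration 100 uM with half-log dilutions (8 points, 0.5% DMSO, duplicates); bidirectional fitting relative to DMSO.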

[17] = read-out: Bcl-2 (BAD) gene, BAD (gene 572); assay: LTEA_HepaRG_BAD: Life Technologies and Expression Analysis (LTEA) Assay for Bcl-2 (BAD) gene using HepaRG (AID 2283469)
Outline: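 BAD transcript change, measured by qRT-PCR against three housekeeping genes and fitted in both directions relative to 0.5% DMSO, after 48 h chemical treatment of human HepaRG liver cells at concentrations up to 100 uM.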

[18] = read-out: growth arrest and DNA damage 45 (GADD45A), GADD45A (gene 1647); assay: LTEA_HepaRG_GADD45A: Life Technologies and Expression Analysis (LTEA) Assay for growth arrest and DNA damage 45 (GADD45A) using HepaRG (AID 2283458)
Outline: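 Differentiated HepaRG cells exposed 48 h in serum-free induction medium to 8 concentrations, top 100 uM in half-log steps, 0.5% DMSO. GADD45A mRNA quantified by qRT-PCR, normalized to ACTB, GAPDH and POLR2A; bidirectional fit versus DMSO.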

Measured: AC50

Broad substrate specificity ATP-binding cassette transporter ABCG2 (Homo sapiens), sequence (Q9UNQ0 whole entry, looked up): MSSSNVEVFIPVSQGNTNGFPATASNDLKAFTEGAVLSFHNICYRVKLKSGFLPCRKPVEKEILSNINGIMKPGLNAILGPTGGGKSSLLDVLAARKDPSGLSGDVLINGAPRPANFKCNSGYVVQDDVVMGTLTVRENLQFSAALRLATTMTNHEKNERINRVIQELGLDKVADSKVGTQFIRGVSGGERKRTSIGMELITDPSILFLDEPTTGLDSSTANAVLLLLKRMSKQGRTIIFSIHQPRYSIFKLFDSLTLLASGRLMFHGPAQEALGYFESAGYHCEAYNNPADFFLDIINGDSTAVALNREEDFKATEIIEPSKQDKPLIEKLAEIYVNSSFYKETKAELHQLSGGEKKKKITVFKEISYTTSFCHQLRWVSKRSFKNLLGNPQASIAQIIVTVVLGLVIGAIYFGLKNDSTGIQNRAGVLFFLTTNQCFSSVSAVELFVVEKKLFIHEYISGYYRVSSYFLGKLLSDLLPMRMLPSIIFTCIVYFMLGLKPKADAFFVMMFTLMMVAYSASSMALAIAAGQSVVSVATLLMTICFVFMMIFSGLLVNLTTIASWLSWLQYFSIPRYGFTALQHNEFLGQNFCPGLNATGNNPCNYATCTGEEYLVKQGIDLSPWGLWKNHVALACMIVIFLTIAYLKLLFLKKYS

Clc1nc(Cl)nc(Nc2ccccc2Cl)n1
active: [4] 25.5 µM
not listed: [18]
inactive: all other assays above

CCNP(=S)(OC)O/C(C)=C/C(=O)OC(C)C (stereo not drawn)
active: [4] 14.3 µM | [8] 13 µM | [12] 13.1 µM | [13] 13.6 µM | [14] 67 µM
not listed: [7] | [16]
inactive: all other assays above

O=C(Nc1ccccc1-c1ccc(Cl)cc1)c1cccnc1Cl
active: [4] 52.5 µM | [11] 0.921 µM
not listed: [16] | [18]
inactive: all other assays above

COC(=O)c1c(C(F)F)nc(C(F)(F)F)c(C2=NCCS2)c1CC(C)C
active: [18] 0.0299 µM | [12] 50 µM
not listed: [7] | [16]
inactive: all other assays above

Cc1cc(C)nc(Nc2ccccc2)n1
active: [4] 1.2 µM
not listed: [7] | [16] | [18]
inactive: all other assays above

Cc1nc(N(C)C)nc(OC(=O)N(C)C)c1C
active: [4] 34.3 µM | [8] 9.92 µM
not listed: [7] | [18]
inactive: all other assays above

CCOP(=O)(OCC)Oc1nc(Cl)c(Cl)cc1Cl
active: [1] 80.7 µM | [2] 91.1 µM | [3] 79.3 µM | [4] 73.5 µM | [10] 80.5 µM | [11] 79.2 µM | [12] 76.4 µM | [15] 74.9 µM
inactive: [5] | [6] | [8] | [9] | [13] | [14] | [17]

CC1(C)CON(Cc2ccccc2Cl)C1=O
active: [4] 50 µM | [8] 9.19 µM | [12] 18.4 µM
not listed: [7]
inactive: all other assays above
